Laboratory results as given in PubChem BioAssay (Tox21).
Results filed as inconclusive are left out. Active and inactive are the calls of the source. The call rests on the fitted dose curve; in most records, active means well fitted inhibition curve with a large enough effect in the repeat runs; inconclusive means weak or mixed curves; inactive means flat fitted curve, though single readings scatter. Non-standard residues stand in square brackets, D forms with d. Residues, ends and D or L forms follow the SMILES beside them. *: point of attachment. Sta = CC(C)C[C@H](N)[C@@H](O)CC(=O)O; Isovaleryl = CC(C)CC(=O)*
On the % scale 0 is the no-effect control and ±100 the full control effect.

Experiment: qHTS assay to identify small molecule HDAC inhibitors (AID 1259364); further: top concentration of the series differs between compounds; nearly all actives have a fitted effect of over 45% in size
Settings: HCT-116 HDAC-Glo I/II luminescence, 2 h; series mostly up to 92.4 µM; activity change, negative = inhibition: at the top concentration
In short: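 Endogenous HDAC class I/II activity was measured in wild-type HCT-116 cells by HDAC-Glo luminescence after 2 h compound treatment.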
In the case of `CC(C)CC(=O)N[C@H](C(=O)N[C@H](C(=O)N[C@@H](CC(C)C)[C@@H](O)CC(=O)N[C@@H](C)C(=O)N[C@@H](CC(C)C)[C@@H](O)CC(=O)O)C(C)C)C(C)C` (Isovaleryl-VV[Sta]A[Sta]-OH), the “activity change, negative = inhibition” value is reported as -2.03% [at 42.5 µM] (inactive). In the case of `CCCCCCC(=O)c1ccccc1`, the “activity change, negative = inhibition” value is reported as -21.7% (inactive). In the case of `CNC(=O)c1c(I)c(NC(C)=O)c(I)c(C(=O)O)c1I`, the “activity change, negative = inhibition” value is reported as 6.06% [at 42.5 µM] (inactive). For `CCCCCCCCCCCCCC(=O)OCC`, the “activity change, negative = inhibition” value was -3.02% (inactive). With `C=CCN(CC=C)CC=C` the “activity change, negative = inhibition” value was 3.44% (inactive). In the case of `O=C(O)CCC(=O)Nc1ccc(S(=O)(=O)Nc2nccs2)cc1`, the “activity change, negative = inhibition” value is reported as -1.58% [at 42.5 µM] (inactive). With `CC(O)C(CO)C(C)O` (stereo not given) the “activity change, negative = inhibition” value was 2.08% (inactive). With `O=C(O)/C=C(\CC(=O)O)C(=O)O` the “activity change, negative = inhibition” value was -0.182% [at 42.5 µM] (inactive). With `CC(=O)Nc1ccc(S(=O)(=O)Nc2cc(C)on2)cc1` the “activity change, negative = inhibition” value was -1.07% [at 42.5 µM] (inactive). For `C[C@@H](CN1CC(=O)NC(=O)C1)N1CC(=O)NC(=O)C1`, the “activity change, negative = inhibition” value was 7.2% [at 42.5 µM] (inactive). With `CCN(CC)CC` the “activity change, negative = inhibition” value was 3.83% (inactive). With `CCCCCCCCOCCC#N` the “activity change, negative = inhibition” value was 0.738% (inactive). With `CC/C=C/CCCCCCCCCCOC(C)=O` the “activity change, negative = inhibition” value was 1.76% (inactive). With `COC(=O)c1ccc(C(=O)O)cc1` the “activity change, negative = inhibition” value was -4.96% (inactive). In the case of `COC(=O)C(c1ccccc1Cl)N1CCc2sccc2C1` (stereo not given), the “activity change, negative = inhibition” value is reported as 11.2% [at 42.5 µM] (inactive). With `CCCCOCCCC` the “activity change, negative = inhibition” value was 14.1% (inactive). In the case of `Cc1ccc2ccccc2n1`, the “activity change, negative = inhibition” value is reported as -8.92% (inactive). In the case of `CC(C)(C)c1ccc(N)cc1`, the “activity change, negative = inhibition” value is reported as -1.13% (inactive). With `O=C(O)Cc1c(Cl)ccc(Cl)c1Cl` the “activity change, negative = inhibition” value was 0.0036% (inactive). In the case of `CCCCCCCCCCCCCCBr`, the “activity change, negative = inhibition” value is reported as 0.0107% (inactive). With `C=C(C)C(=O)OCCOC1CC2CC1C1C=CCC21` (stereo not given) the “activity change, negative = inhibition” value was -2.25% (inactive). In the case of `CCCCCCCC(=O)N(C)C`, the “activity change, negative = inhibition” value is reported as -14.4% (inactive). For `COC(=O)/C=C(\C)CCC=C(C)C`, the “activity change, negative = inhibition” value was 0.684% (inactive). For `Clc1cc(Cl)c(Cl)c(Cl)c1Cl`, the “activity change, negative = inhibition” value was -1.75% (inactive). In the case of `CC(C)C(=O)Nc1cccc(C2CN3CCSC3=N2)c1` (stereo not given), the “activity change, negative = inhibition” value is reported as -0.0107% [at 42.5 µM] (inactive). With `COc1cc(C(=O)NC2CCCNC2)cc(OC)c1OC` (stereo not given) the “activity change, negative = inhibition” value was 7.89% [at 42.5 µM] (inactive). In the case of `CCCC(=O)C(CC)Sc1ccoc1C` (stereo not given), the “activity change, negative = inhibition” value is reported as 0.834% (inactive). In the case of `CC(C)(C)C(=O)NCCCC(=O)O`, the “activity change, negative = inhibition” value is reported as -1.35% [at 42.5 µM] (inactive). In the case of `Clc1ccc2c(c1)Nc1ccccc1S2`, the “activity change, negative = inhibition” value is reported as -8.01% [at 42.5 µM] (inactive). In the case of `Cc1ccc(OC(=O)CC(C)C)cc1`, the “activity change, negative = inhibition” value is reported as -2.74% (inactive).
